Most compounds without a hit are left out; they make up all but 5.7% or so of the library.
TGFb inhibitor = inhibitors of TGF-b signaling. HepG2 CAGA-GFP TGF-b/SMAD3 reporter, GFP fluorescence, 18 h; TGF-beta stimulated, 500 pg/mL final. Potency, µM (series often up to 46.1 µM), actives largely listed as inhibitors. hit rate 1.2% among 410,000. AID 588855; note: nearly all actives have a fitted effect of over 65% in size
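Cell-based qHTS in HEPG2 carrying a CAGA-GFP Smad reporter; compounds added before 500 pg/mL final TGF-beta, 18 h incubation at 37 degrees C, GFP fluorescence quantified per cell by imaging cytometry.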
HepG2 tox = counter-screen for TGF-b inhibitors: cytotoxicity in HepG2 cells; HepG2 CAGA-GFP viability, ATP luminescence, 18 h; Potency, µM (doses to about 46.1 µM), most hits filed as cytotoxic; hit rate 0.76% among 410,000
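HepG2 CAGA-GFP cells (1000/well, DMEM with 1% FBS) received compound, then TGF-beta at 500 pg/mL final, and were incubated 18 hours at 37 degrees C. Viability was read by CellTiter-Glo luminescence. Media-only wells were set as complete cell-killing and DMSO as no toxicity.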
ATXN2 expr inh = ATXN2 expression inhibition; hit rate 0.72% among 360,000; AID 1745845; HEK-293 ATXN2-luciferase reporter, luminescence, 24 h; Potency, µM (series often up to 57 µM), actives largely listed as inhibitors; note: nearly all actives have a fitted effect of over 55% in size
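ATXN2-luciferase reporter cells (luciferase flanked by upstream and downstream ATXN2 gene portions) were treated 24 h at 37 °C with compounds at up to 57 uM. SteadyGlo luminescence gave expression; GF-AFC fluorescence gave viability.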
S2 tox = cell viability loss in ATXN counter-screen; S2 cells (HEK-293 line with an ATXN2-luciferase reporter) viability, CellTiter-Fluor protease fluorescence, 24 h; Potency, µM (highest dose often 56.7 µM), hits mostly cytotoxic; hit rate 0.49% among 400,000; AID 651635; note: nearly all actives have a fitted effect of over 40% in size
IL1B secr inh = blocks inflammasome-driven IL-1 beta release; activity change, % at 57.5 µM; hit rate 4.7% among 360,000; THP-1 LPS/ATP IL-1B secretion, AlphaLISA, 16 h; stronger effect = lower value; in the data active = activity change below about -50%; inconclusive = mostly about -30% to -49%
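Secreted IL-1B measured by AlphaLISA bead assay after 16 h compound exposure of THP-1 cells; compounds (final up to 57.5 uM) added 1 h before LPS (250 ng/mL) and ATP (1.25 mM) stimulation; lower signal means less secretion.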
Hits are given with their value; 0 = inactive; ? = inconclusive; - = no result given; ! = a repeat was not active; [ ] = another dose, or the depositor's remark. Unless noted, calls come from the whole dose curve; as a rule, active = well fitted curve in the direction sought with a large enough effect; inconclusive = small, poorly fitted or top-dose-only effect, or another doubt; inactive = no such curve, though single readings can be large; an effect the other way counts as inactive or inconclusive.

SMILES	TGFb inhibitor	HepG2 tox	ATXN2 expr inh	S2 tox	IL1B secr inh
O=C(CC1C(=O)CCCC1=O)c1ccccc1	?	0	0	0	-204
N#CC(=Cc1ccncc1)c1ccccc1	0	0	0	?	-74.2
Cc1ccc(O)c(Nc2c3ccccc3nc3ccccc23)c1	?	0	0	-	-95
COCCNc1nc(NC(C)C)nc2ccsc12	0	0	0	0	0
COc1ccc(C(=O)Nc2ccc3c(c2)N(C2CCCC2)C(=O)c2ccccc2S3)cc1OC	0	0	0	?	-
CC1=Nc2cc(C(=O)NCCN3CCOCC3)ccc2Sc2c(C)ccc(C)c21	16µM	0	-	0	0
Cc1nc2ccc(NC(=O)CCS(=O)(=O)c3ccccc3)cc2s1	0	0	-	0	0
Cc1c(C(=O)NCc2ccc(N(C)C)cc2)oc2c1-c1nn(Cc3cccc(Cl)c3)cc1CC2	0	0	-	-	-
O=C(Cc1ccc(F)cc1)NCc1ccc2c(c1)CCN2C(=O)c1ccc(F)cc1	0	0	-	-	-
Cc1ccc(C2=Nc3ccccc3NC(c3ccncc3)=N2)cc1	0	0	0	0	-
Cc1ccc(NC(=O)Cn2cc(C(=O)c3ccco3)c3ccccc32)c(C)c1	?	0	-	-	-
Cc1ccccc1-n1ncc2c(SCC(=O)N3c4ccccc4CC3C)ncnc21 (centres undefined)	0	0	0	0	-92
Cc1ccc(C(=O)c2oc3ccc(Cl)cc3c2NC(=O)CN2CCN(C)CC2)cc1	?	0	-	0	-57
Cc1ccc(NC(=O)C2CCN(S(=O)(=O)c3c(C)noc3/C=C/c3ccco3)CC2)cc1C	0	0	-	-	-
CCCCNCc1cc(Br)c(OCC(=O)N2CCOCC2)c(OC)c1	0	0	0	0	0
O=C(Cn1nc(-c2ccccc2)c2ccccc2c1=O)Nc1cccc(O)c1	0	0	0	0	-52
O=C1Cc2ccccc2Sc2cc(OCCCN3CCCCC3)ccc21	0	0	0	?	0
CCOc1ccc(N=Cc2c(C)[nH]n(-c3nc4ccccc4[nH]3)c2=O)cc1	0	2.5µM	0	0	0
CCOc1ccc(CCN2C(=O)C(=O)N([C@@H](Cc3ccccc3)CN3CCC[C@@H]3CN3C(=O)C(=O)NC[C@@H]3Cc3ccc(O)cc3)C[C@@H]2Cc2ccccc2)cc1	0	0	0	0	0
CC(C)(Oc1ccc(Cl)cc1)C(=O)NCCN1C(=O)S/C(=C/c2cccnc2)C1=O	0	0	0	0	-91
Cc1ccc(NC(=O)C(=O)NCC(c2ccc3c(c2)OCO3)N2CCOCC2)cc1C (centres undefined)	0	0	0	0	-
CCc1nc2ccc(C(=O)N3CCN(c4ccccc4)CC3)cc2nc1CC	?	0	0	0	0
CCN1CCN(c2cc3c(cc2F)c(=O)c(S(=O)(=O)c2cc(C)cc(C)c2)cn3CC)CC1	0	0	-	-	-
O=C(O)CNC(=O)CNC(=O)CNC(=O)CSC(=O)c1ccccc1	-	-	0	0	-
CN(C)CCCN(Cc1cc2cc3c(cc2[nH]c1=O)OCO3)C(=S)Nc1cccc(Cl)c1	?	0	0	0	-102
SMILES	TGFb inhibitor	HepG2 tox	ATXN2 expr inh	S2 tox	IL1B secr inh
COc1cc(/C=C/c2ccc3cccc(O)c3n2)cc(OC)c1OC	?	0	15.8µM	?	-102.2
O=C(/C=C/c1ccccc1)c1ccccc1	?	0	0	0	?
CCCc1c(-c2cccc(Cl)c2)ncn1Cc1cccc(-c2ccccc2)c1	-	-	-	-	0
Cc1ccc(N=N/C(=C\O)C(=O)c2ccc(Cl)cc2)cc1	?	0	?	?	-85.7
O=C1C=C(c2ccc3c(c2)OCO3)C[C@@H](c2ccc3c(c2)OCO3)C1	0	0	0	0	0
O=C(N/N=C/c1cc(Br)ccc1O)c1ccncc1	?	0	2.8µM	0	0
Cc1ccc2ncc(C)c(/C=C/c3ccc(N(C)C)cc3)c2c1	?	0	-	-	-
O=C(C[n+]1ccccc1)c1ccc(Cl)cc1	0	0	-	0	0
CCCNC(=O)C1(C)CCN(C(=O)COCc2ccccc2)C1 (centres undefined)	0	0	0	0	-56.1
Cc1ccc(CN2[C@H](C)[C@H](c3ccccc3)OCCS2(=O)=O)cc1	0	0	-	-	-
COc1cc(CNc2ccc3[nH]c(=O)[nH]c3c2)ccc1OCc1ccccc1F	0	0	0	?	?
COc1ccccc1NC(=S)NNC(=S)Nc1ccc(OC(F)F)cc1	0	0	0	0	-86
Cc1ccc(CNC(=O)c2ccc(CSCc3ccc(C)cc3)o2)cc1	?	0	-	-	-
CCN1CCOC(=O)C1CC(=O)Nc1ccc(Br)cc1 (centres undefined)	0	0	0	0	-
CCCCCCCCC[n+]1cccc2c3ccccc3ccc21	1.78µM	15.8µM	2.24µM	0	0
O=C(Nc1ccc(C(O)(C(F)(F)F)C(F)(F)F)cc1)c1ccc(Cl)c([N+](=O)[O-])c1	?	0	?	?	-101
Cc1n[nH]c(C)c1N1C(=O)c2cccc3cc(Br)cc(c23)C1=O	0	0	0	0	0
COc1ccc(-c2nc(-n3c(C)c(C(C)=O)c(C(C)=O)c3C)sc2C)cc1	0	0	0	0	0
CC(C)c1nn2c(=O)cc(COC(=O)c3cccs3)nc2s1	?	0	0	0	-
Cc1ccc(NC(=S)NNC(=S)NC2CCCCC2)cc1	0	0	0	0	0
CC(Oc1ccc(Cl)cc1Cl)c1ccnc2nc(N3CCOCC3)nn12 (centres undefined)	0	0	?	?	-52
CCOc1ccc(NC(=O)CSC2=Nc3ccccc3C3=NC(CC(=O)NCc4ccccc4OC)C(=O)N23)cc1 (centres undefined)	0	0	-	-	-
CCOC(=O)c1cnc2ccc(OC)cc2c1NCCc1ccc(OC)c(OC)c1	16µM!	0	28µM!	?	-90
CCC(C)[C@H](NC(=O)N1CCn2c1nc1ccccc12)C(=O)NCCc1ccccc1 (some centres undefined)	?	0	0	?	-59

Screening data from PubChem BioAssay.
